{"source": "paper PMC7862700", "about": "“An all-to-all approach to the identification of sequence-specific readers for epigenetic DNA modifications on cytosine”", "test_in_all_cases": "DAPPL (digital affinity profiling via proximity ligation, sequencing); 10 mM Tris-HCl pH 7.5, 50 mM NaCl, 1 mM DTT, 4% glycerol, room temperature, 30 min; GST-TFs on glutathione beads, 16-mer random dsDNA library, 0.1% formaldehyde crosslink after washing; high values mean tight binding", "key": {"FEV": {"biological_target": "T1, FEV (Homo sapiens, UniProt Q99581 1-238)", "T1 sequence": "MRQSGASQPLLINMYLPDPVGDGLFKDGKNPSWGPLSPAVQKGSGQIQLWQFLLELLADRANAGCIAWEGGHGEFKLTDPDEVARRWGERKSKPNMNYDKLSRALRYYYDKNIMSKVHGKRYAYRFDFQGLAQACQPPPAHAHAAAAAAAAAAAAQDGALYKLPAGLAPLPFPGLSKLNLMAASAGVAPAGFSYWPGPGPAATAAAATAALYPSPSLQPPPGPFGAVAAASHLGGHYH", "conditions": "protein: recombinant; tags: N-terminal GST; dsDNA, one strand shown", "in_short": "(§1)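 Yeast served to express human transcription factors as GST fusions, which were then captured on glutathione beads and labelled with DNA barcodes. Pooled with a tag-only sample, they were incubated with 200 nmole of a 16-mer random double-stranded DNA library for 30 min at room temperature in Tris/NaCl/DTT/glycerol buffer, washed, crosslinked with 0.1% formaldehyde, ligated by proximity, amplified by PCR and sequenced. Dividing each hexamer's read frequency for a factor by its frequency for the tag-only sample gives the binding signal.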"}, "ETV5": {"biological_target": "ETV5 (Homo sapiens, UniProt P41161 1-510)", "sequence (P41161 whole entry)": "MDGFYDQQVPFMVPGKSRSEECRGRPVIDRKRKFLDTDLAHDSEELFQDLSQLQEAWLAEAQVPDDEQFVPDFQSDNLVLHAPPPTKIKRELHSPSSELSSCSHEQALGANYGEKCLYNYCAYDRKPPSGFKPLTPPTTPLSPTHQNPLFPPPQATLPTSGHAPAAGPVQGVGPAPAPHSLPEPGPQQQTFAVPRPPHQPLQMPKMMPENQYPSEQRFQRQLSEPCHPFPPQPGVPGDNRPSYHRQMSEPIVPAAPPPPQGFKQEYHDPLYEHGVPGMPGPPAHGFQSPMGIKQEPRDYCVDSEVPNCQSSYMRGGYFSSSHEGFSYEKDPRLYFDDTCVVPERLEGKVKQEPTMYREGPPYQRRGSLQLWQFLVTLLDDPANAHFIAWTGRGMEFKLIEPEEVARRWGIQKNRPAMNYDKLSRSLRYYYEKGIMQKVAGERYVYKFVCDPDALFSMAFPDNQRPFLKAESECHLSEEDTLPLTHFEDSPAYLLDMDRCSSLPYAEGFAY", "conditions": "protein: recombinant; tags: N-terminal GST; dsDNA, one strand shown", "in_short": "as §1"}, "HSF1": {"biological_target": "HSF1 (Homo sapiens, UniProt Q00613 1-529)", "sequence (Q00613 whole entry)": "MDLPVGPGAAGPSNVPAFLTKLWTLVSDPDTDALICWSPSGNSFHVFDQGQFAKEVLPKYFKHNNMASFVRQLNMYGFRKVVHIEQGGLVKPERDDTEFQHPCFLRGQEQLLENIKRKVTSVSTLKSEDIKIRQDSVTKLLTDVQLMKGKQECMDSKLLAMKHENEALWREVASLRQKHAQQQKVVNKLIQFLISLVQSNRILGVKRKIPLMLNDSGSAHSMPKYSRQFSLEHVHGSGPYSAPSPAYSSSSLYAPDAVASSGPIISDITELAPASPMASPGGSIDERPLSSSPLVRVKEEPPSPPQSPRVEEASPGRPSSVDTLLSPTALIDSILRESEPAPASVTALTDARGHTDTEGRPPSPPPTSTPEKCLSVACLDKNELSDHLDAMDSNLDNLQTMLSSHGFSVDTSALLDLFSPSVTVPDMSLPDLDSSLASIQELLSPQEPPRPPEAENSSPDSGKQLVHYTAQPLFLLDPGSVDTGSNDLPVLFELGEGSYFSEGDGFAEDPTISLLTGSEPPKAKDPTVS", "conditions": "protein: recombinant; tags: N-terminal GST; chain copies: 3; dsDNA, one strand shown", "in_short": "as §1"}, "SPIC": {"biological_target": "T2, SPIC (Homo sapiens, UniProt Q8N5J4 1-248)", "T2 sequence": "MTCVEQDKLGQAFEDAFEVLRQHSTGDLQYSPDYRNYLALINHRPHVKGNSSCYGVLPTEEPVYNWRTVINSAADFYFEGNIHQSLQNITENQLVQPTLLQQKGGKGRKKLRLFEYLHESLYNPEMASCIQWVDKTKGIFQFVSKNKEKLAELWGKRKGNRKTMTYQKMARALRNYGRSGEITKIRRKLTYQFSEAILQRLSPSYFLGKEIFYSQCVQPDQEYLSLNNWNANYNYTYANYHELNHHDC", "conditions": "protein: recombinant; tags: N-terminal GST; dsDNA, one strand shown", "in_short": "as §1"}, "ELF4": {"biological_target": "ELF4 (Homo sapiens, UniProt Q99607 1-663)", "sequence (Q99607 whole entry)": "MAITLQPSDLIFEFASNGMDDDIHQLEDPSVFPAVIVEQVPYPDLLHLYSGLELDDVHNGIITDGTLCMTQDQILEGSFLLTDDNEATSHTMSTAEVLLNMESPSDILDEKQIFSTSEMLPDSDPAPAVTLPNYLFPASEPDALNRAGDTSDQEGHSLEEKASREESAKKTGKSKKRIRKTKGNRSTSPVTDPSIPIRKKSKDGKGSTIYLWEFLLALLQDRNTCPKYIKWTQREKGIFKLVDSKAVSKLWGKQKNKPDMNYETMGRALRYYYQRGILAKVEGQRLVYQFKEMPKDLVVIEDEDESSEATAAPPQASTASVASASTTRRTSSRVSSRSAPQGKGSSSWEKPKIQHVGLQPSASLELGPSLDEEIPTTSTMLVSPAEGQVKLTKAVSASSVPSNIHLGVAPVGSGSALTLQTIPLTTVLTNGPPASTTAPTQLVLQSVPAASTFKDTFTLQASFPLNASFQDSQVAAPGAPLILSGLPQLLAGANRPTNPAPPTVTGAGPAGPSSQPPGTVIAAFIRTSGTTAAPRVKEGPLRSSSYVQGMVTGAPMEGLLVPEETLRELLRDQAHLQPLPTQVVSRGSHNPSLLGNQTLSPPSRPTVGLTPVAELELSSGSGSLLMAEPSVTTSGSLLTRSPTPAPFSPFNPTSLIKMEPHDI", "conditions": "protein: recombinant; tags: N-terminal GST; dsDNA, one strand shown", "in_short": "as §1"}, "ELK4": {"biological_target": "T3, ELK4 (Homo sapiens, UniProt P28324-2 1-405)", "T3 sequence": "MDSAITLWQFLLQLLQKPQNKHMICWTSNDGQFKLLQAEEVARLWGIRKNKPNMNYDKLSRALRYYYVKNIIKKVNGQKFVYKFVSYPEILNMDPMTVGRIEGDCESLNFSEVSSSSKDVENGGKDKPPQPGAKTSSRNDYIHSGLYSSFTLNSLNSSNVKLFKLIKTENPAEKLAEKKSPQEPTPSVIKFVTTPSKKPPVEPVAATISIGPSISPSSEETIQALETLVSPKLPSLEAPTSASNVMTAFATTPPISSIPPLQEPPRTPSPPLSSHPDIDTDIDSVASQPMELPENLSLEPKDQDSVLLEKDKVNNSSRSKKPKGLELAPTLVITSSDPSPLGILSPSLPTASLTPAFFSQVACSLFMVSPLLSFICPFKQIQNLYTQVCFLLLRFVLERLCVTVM", "conditions": "protein: recombinant; tags: N-terminal GST; dsDNA, one strand shown", "in_short": "as §1"}, "ETV2": {"biological_target": "T4, ETV2 (Homo sapiens, UniProt O00321 1-342)", "T4 sequence": "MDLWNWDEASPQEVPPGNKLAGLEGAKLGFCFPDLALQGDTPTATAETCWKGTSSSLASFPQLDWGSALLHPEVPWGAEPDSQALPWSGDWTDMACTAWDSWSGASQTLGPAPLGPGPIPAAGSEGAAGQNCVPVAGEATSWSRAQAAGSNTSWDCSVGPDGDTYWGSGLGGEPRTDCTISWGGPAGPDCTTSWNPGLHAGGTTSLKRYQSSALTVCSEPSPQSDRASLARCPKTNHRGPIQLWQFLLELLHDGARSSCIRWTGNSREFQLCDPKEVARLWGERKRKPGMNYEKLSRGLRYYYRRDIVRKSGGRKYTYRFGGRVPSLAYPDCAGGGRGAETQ", "conditions": "protein: recombinant; tags: N-terminal GST; dsDNA, one strand shown", "in_short": "as §1"}, "ELF3": {"biological_target": "T5, ELF3 (Homo sapiens, UniProt P78545 1-371)", "T5 sequence": "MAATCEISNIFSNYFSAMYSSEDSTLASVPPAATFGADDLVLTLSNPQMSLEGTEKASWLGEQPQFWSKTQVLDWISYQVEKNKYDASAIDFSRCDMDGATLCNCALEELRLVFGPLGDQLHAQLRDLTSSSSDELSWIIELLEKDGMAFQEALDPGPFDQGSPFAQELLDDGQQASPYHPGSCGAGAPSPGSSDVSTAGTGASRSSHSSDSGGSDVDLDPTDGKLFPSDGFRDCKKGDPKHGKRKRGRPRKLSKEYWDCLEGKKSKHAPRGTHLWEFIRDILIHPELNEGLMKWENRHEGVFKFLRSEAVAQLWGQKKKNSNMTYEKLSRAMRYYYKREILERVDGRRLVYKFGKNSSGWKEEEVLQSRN", "conditions": "protein: recombinant; tags: N-terminal GST; dsDNA, one strand shown", "in_short": "as §1"}, "CRX": {"biological_target": "CRX (Homo sapiens, UniProt O43186 1-299)", "sequence (O43186 whole entry)": "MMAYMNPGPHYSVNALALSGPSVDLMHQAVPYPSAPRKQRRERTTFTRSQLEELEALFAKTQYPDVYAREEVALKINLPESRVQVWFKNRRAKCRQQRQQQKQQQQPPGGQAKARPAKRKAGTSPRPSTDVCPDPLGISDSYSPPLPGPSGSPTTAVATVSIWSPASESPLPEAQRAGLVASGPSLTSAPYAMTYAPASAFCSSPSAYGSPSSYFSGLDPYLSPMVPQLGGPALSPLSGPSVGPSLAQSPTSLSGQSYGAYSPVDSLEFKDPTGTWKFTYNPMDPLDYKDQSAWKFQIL", "conditions": "protein: recombinant; tags: N-terminal GST; dsDNA, one strand shown", "in_short": "as §1"}, "ETV1": {"biological_target": "ETV1 (Homo sapiens, UniProt P50549 1-477)", "sequence (P50549 whole entry)": "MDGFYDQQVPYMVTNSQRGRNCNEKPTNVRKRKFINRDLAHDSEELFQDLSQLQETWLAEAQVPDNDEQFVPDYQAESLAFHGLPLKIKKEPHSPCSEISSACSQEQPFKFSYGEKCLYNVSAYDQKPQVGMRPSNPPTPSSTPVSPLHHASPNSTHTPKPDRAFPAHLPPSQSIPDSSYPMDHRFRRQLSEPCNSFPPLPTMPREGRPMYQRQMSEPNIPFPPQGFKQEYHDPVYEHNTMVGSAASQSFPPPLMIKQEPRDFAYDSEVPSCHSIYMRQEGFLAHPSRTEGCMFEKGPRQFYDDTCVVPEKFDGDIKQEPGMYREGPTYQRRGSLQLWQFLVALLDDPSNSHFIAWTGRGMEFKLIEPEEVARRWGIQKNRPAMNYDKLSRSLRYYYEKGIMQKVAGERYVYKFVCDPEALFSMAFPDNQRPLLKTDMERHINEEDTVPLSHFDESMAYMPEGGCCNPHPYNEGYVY", "conditions": "protein: recombinant; tags: N-terminal GST; dsDNA, one strand shown", "in_short": "as §1"}, "ERF": {"biological_target": "T6, ERF (Homo sapiens, UniProt P50548 1-548)", "T6 sequence": "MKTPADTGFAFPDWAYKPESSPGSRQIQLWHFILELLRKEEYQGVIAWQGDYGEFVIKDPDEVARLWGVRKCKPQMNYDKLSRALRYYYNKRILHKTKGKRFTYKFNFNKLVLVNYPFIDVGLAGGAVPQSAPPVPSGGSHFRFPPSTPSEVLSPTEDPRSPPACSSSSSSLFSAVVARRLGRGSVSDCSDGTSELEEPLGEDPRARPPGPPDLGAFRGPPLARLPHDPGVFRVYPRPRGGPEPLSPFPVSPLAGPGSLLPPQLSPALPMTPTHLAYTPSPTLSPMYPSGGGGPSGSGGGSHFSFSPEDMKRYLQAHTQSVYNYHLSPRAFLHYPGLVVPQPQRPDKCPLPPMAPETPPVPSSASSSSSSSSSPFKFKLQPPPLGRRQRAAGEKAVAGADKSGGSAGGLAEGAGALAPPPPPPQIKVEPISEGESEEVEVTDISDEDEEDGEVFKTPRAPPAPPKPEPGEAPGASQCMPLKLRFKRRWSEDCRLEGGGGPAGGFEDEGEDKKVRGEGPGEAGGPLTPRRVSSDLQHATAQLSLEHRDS", "conditions": "protein: recombinant; tags: N-terminal GST; dsDNA, one strand shown", "in_short": "as §1"}, "ETV3L": {"biological_target": "T7, ETV3L (Homo sapiens, UniProt Q6ZN32 1-361)", "T7 sequence": "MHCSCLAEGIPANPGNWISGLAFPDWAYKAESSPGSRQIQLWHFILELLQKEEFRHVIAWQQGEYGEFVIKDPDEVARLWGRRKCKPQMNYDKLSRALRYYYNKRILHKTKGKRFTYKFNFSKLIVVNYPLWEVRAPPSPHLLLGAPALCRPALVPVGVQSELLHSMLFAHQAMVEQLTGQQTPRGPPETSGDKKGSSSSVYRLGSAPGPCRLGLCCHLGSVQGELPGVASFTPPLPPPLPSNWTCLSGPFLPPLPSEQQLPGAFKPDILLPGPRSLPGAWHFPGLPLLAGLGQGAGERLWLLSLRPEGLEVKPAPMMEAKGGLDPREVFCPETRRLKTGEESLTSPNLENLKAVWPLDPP", "conditions": "protein: recombinant; tags: N-terminal GST; dsDNA, one strand shown", "in_short": "as §1"}, "ETS2": {"biological_target": "T8, ETS2 (Homo sapiens, UniProt P15036 1-469)", "T8 sequence": "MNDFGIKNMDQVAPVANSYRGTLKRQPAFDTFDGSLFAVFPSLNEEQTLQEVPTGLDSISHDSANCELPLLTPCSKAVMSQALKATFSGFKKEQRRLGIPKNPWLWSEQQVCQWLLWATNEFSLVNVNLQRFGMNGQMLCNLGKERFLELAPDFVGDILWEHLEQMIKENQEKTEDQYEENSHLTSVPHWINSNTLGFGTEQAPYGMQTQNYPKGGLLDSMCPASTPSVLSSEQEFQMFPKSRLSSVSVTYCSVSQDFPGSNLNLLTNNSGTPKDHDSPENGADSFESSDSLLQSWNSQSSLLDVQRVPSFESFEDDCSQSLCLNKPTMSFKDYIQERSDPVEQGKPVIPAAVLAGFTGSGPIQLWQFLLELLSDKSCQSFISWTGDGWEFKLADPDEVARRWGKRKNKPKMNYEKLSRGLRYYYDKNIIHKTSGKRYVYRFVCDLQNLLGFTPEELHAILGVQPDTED", "conditions": "protein: recombinant; tags: N-terminal GST; dsDNA, one strand shown", "in_short": "as §1"}, "SPDEF": {"biological_target": "T9, SPDEF (Homo sapiens, UniProt O95238 1-335)", "T9 sequence": "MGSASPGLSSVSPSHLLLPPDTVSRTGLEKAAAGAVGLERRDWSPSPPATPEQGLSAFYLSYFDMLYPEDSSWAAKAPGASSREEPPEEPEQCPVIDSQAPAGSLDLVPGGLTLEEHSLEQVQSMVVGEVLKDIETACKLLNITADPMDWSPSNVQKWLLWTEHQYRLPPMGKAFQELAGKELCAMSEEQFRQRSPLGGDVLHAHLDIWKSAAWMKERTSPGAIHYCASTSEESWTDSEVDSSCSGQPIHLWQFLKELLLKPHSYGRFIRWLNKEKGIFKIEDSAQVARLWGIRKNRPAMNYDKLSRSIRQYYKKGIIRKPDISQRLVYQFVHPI", "conditions": "protein: recombinant; tags: N-terminal GST; dsDNA, one strand shown", "in_short": "as §1"}, "ELF5": {"biological_target": "T10, ELF5 (Homo sapiens, UniProt Q9UKW6-2 1-255)", "T10 sequence": "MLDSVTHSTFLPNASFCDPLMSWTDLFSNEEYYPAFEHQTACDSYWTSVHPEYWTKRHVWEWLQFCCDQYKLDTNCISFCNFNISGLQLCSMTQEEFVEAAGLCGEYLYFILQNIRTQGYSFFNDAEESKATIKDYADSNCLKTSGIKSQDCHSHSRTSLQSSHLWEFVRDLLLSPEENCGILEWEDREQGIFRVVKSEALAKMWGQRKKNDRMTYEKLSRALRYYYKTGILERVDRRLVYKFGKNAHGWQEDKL", "conditions": "protein: recombinant; tags: N-terminal GST; dsDNA, one strand shown", "in_short": "as §1"}, "ETV3": {"biological_target": "T11, ETV3 (Homo sapiens, UniProt P41162-2 1-143)", "T11 sequence": "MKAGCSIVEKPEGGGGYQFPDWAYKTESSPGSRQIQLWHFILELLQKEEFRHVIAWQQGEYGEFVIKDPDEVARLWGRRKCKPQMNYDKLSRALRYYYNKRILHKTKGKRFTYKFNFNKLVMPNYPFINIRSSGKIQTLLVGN", "conditions": "protein: recombinant; tags: N-terminal GST; dsDNA, one strand shown", "in_short": "as §1"}, "ETV6": {"biological_target": "ETV6 (Homo sapiens, UniProt P41212 1-452)", "sequence (P41212 whole entry)": "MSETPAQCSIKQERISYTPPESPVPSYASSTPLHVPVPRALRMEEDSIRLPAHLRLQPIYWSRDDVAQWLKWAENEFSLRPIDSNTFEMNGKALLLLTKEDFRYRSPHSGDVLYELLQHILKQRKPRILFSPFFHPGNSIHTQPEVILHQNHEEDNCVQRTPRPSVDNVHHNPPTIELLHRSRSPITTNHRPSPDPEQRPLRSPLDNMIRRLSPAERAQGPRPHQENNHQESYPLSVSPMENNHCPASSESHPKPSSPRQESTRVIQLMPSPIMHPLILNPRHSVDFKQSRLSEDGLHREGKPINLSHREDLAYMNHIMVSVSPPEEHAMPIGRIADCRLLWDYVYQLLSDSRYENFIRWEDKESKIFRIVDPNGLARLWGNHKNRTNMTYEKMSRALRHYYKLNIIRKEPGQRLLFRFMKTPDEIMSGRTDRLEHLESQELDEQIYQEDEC", "conditions": "protein: recombinant; tags: N-terminal GST; dsDNA, one strand shown", "in_short": "as §1"}}}
{"sequence": "CGGCTT", "values": [{"measurement": "binding signal", "setting": "FEV", "result": "1.14 fold enrichment (6-mer frequency, TF over GST control)"}, {"measurement": "binding signal", "setting": "ETV5", "result": "1.16 fold enrichment (6-mer frequency, TF over GST control)"}, {"measurement": "binding signal", "setting": "HSF1", "result": "1.35 fold enrichment (6-mer frequency, TF over GST control)"}, {"measurement": "binding signal", "setting": "SPIC", "result": "1.13 fold enrichment (6-mer frequency, TF over GST control)"}, {"measurement": "binding signal", "setting": "ELF4", "result": "1.1 fold enrichment (6-mer frequency, TF over GST control)"}, {"measurement": "binding signal", "setting": "ELK4", "result": "1.09 fold enrichment (6-mer frequency, TF over GST control)"}, {"measurement": "binding signal", "setting": "ETV2", "result": "1.27 fold enrichment (6-mer frequency, TF over GST control)"}, {"measurement": "binding signal", "setting": "ELF3", "result": "1.15 fold enrichment (6-mer frequency, TF over GST control)"}, {"measurement": "binding signal", "setting": "CRX", "result": "1.95 fold enrichment (6-mer frequency, TF over GST control)"}, {"measurement": "binding signal", "setting": "ETV1", "result": "1.2 fold enrichment (6-mer frequency, TF over GST control)"}, {"measurement": "binding signal", "setting": "ERF", "result": "1.27 fold enrichment (6-mer frequency, TF over GST control)"}, {"measurement": "binding signal", "setting": "ETV3L", "result": "1.1 fold enrichment (6-mer frequency, TF over GST control)"}, {"measurement": "binding signal", "setting": "ETS2", "result": "1.21 fold enrichment (6-mer frequency, TF over GST control)"}, {"measurement": "binding signal", "setting": "SPDEF", "result": "1.33 fold enrichment (6-mer frequency, TF over GST control)"}, {"measurement": "binding signal", "setting": "ELF5", "result": "1.19 fold enrichment (6-mer frequency, TF over GST control)"}, {"measurement": "binding signal", "setting": "ETV3", "result": "1.15 fold enrichment (6-mer frequency, TF over GST control)"}, {"measurement": "binding signal", "setting": "ETV6", "result": "1.16 fold enrichment (6-mer frequency, TF over GST control)"}]}
